Records with an inconclusive call do not appear. The source made the active and inactive calls. Rule for the calls, unless noted: active = hit-call score of the fitted dose curve at least 0.9, where 1 is the maximum; inactive = score below 0.9.
What was measured:
[1] = biological target: Nuclear respiratory factor 1 (Homo sapiens) (UniProt Q16656); assay: ATG_NRF1_CIS: Attagene CIS-FACTORIAL HepG2 Assay for human Nuclear Respiratory Factor 1 (NRF1) Orphan Gene (AID 2282987); conditions: HepG2 NRF1 cis-element reporter, Attagene multiplex; actives raise or lower the signal
Sequence of Nuclear respiratory factor 1 (Homo sapiens) (Q16656 whole entry, looked up): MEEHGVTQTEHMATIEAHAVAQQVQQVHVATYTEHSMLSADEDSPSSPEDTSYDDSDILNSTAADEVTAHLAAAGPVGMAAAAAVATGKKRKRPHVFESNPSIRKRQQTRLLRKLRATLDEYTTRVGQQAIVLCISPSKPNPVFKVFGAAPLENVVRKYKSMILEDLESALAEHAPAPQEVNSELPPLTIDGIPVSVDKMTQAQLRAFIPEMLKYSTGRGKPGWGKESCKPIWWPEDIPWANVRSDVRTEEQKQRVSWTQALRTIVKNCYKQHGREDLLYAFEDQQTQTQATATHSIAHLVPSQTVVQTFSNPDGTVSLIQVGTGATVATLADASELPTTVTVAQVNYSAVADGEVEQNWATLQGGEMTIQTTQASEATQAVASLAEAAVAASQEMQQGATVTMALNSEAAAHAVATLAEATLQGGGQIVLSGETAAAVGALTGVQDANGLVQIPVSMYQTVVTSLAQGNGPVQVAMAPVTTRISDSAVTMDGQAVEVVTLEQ
In short: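 Endogenous NRF1-driven reporter transcription measured in transiently transfected human HepG2 liver cells. Readout: reporter mRNA by RT-PCR and capillary electrophoresis with fluorescence detection, 24 h post-dosing. Gain or loss of signal fitted relative to DMSO baseline.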

[2] = ATG_NFI_CIS: Attagene CIS-FACTORIAL HepG2 Assay for human Nuclear Factor I (NFI) (AID 2282989); conditions: HepG2 cis-regulatory reporter, NFI response element transcription; actives raise or lower the signal
In short: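 Read-out: reporter mRNA via RT-PCR plus capillary electrophoresis with fluorescence detection. Transiently transfected HepG2 (endogenous TF activity on cis promoters), 24 h compound exposure; gain or loss of signal fitted against DMSO.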

[3] = biological target: Myc proto-oncogene protein (Homo sapiens) (UniProt P01106); assay: ATG_Myc_CIS: Attagene CIS-FACTORIAL HepG2 Assay for human Myelocytomatosis (Myc) Proto-Oncogene Transcription Factor (AID 2282990); conditions: HepG2, Attagene cis-reporter transcription factor activity; actives raise or lower the signal
Sequence of Myc proto-oncogene protein (Homo sapiens) (P01106 whole entry, looked up): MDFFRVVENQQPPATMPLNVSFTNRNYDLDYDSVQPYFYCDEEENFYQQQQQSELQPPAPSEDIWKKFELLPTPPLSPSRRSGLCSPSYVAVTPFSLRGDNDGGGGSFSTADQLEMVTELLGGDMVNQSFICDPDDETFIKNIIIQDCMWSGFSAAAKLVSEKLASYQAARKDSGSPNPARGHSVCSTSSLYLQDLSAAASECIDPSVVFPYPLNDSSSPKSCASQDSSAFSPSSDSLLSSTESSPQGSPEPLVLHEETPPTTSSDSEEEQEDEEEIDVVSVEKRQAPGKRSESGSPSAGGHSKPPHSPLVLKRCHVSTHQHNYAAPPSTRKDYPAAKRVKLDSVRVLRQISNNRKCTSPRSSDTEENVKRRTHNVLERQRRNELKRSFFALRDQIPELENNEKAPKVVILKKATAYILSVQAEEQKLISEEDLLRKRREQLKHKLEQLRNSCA
In short: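 HepG2, transient MRTU transfection (cis promoters, endogenous TFs); 24 h dosing; TriZol RNA → oligo(dT) RT → PCR → 6-FAM primer extension → HpaI cut → CE. Bidirectional fit vs DMSO.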

[4] = ATG_NF_kB_CIS: Attagene CIS-FACTORIAL HepG2 Assay for human Nuclear Factor Kappa B (NF-kB) (AID 2282991); conditions: HepG2 Attagene cis-factorial NF-kB reporter mRNA; actives raise or lower the signal
In short: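 Read-out: reporter transcript levels quantified by RT-PCR plus capillary electrophoresis of 6-FAM-labelled, HpaI-cut fragments. Transfected HepG2 cells, 24 h compound exposure, endogenous NF-kB-driven cis element; gain or loss scored versus DMSO.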

[5] = ATG_NRF2_ARE_CIS: Attagene CIS-FACTORIAL HepG2 Assay for human Nuclear Factor Erythroid 2 Related Factor 2 (NFR2) response to Antioxidant Response Elements (ARE) (AID 2282992); conditions: HepG2 Attagene ARE/NRF2 reporter, transcription factor activity; actives raise or lower the signal
In short: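 Cis-factorial assay: transfected HepG2 reporter library, 24 h dosing, mRNA readout via RT-PCR/CE; DMSO-referenced bidirectional analysis.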

[6] = ATG_Oct_MLP_CIS: Attagene CIS-FACTORIAL HepG2 Assay for human Octamer-Binding Transcription Factor (Oct) (AID 2282993); conditions: HepG2 Attagene cis-factorial Oct reporter, mRNA; actives raise or lower the signal
In short: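 Read-out: reporter mRNA via RT-PCR plus capillary electrophoresis of 6-FAM-labelled fragments. Transiently transfected HepG2, 24 h exposure, endogenous TF activity on cis elements. Gain or loss of signal fitted relative to DMSO.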

[7] = biological target: Cellular tumor antigen p53 (Homo sapiens) (UniProt P04637); assay: ATG_p53_CIS: Attagene CIS-FACTORIAL HepG2 Assay for human p53 Transcription Factor (AID 2282994); conditions: HepG2 p53 cis-element reporter, Attagene mRNA; actives raise or lower the signal
Sequence of Cellular tumor antigen p53 (Homo sapiens) (P04637 whole entry, looked up): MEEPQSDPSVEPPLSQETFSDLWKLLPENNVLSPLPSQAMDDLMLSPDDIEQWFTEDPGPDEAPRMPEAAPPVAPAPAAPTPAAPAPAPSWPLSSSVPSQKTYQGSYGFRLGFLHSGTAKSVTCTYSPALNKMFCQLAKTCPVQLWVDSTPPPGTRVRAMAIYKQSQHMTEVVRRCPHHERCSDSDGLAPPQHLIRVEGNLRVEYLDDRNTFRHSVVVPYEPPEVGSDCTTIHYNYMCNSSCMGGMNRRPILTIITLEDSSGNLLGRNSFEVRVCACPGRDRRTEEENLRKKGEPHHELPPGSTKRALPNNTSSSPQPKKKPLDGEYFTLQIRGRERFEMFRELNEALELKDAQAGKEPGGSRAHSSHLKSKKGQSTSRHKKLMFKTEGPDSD
In short: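 Using HepG2 hepatoma cells carrying cis-acting multiplexed reporters, mRNA induction is detected after a 24 h exposure. Gain- and loss-of-signal responses are fitted relative to DMSO-treated cells.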

[8] = BSK_3C_TissueFactor: BioMAP Diversity Plus: 3C Assay for Tissue Factor Biomarker Activity (AID 2282997); conditions: BioMAP 3C HUVEC, tissue factor biomarker readout; actives raise or lower the signal
In short: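 HUVEC were treated 24 h, then surface tissue factor measured by ELISA and fitted bidirectionally against DMSO. Parallel SRB total-protein staining assessed overt cytotoxicity at the same time point.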

[9] = BSK_3C_uPAR: BioMAP Diversity Plus: 3C Assay for Urokinase-type plasminogen activator receptor (uPAR) Biomarker Activity (AID 2282998); conditions: BioMAP 3C HUVEC, uPAR biomarker ELISA; actives raise or lower the signal
In short: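 HUVEC primary cells; 24 h post-dose; uPAR by ELISA; gain or loss of signal fitted bidirectionally vs DMSO baseline.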

[10] = BSK_3C_VCAM1: BioMAP Diversity Plus: 3C Assay for Vascular cell adhesion molecule 1 (VCAM1) Biomarker Activity (AID 2282999); conditions: BioMAP 3C HUVEC, VCAM1 ELISA, cytokine-stimulated; actives raise or lower the signal
In short: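 Endothelial cells from human umbilical vein are treated with test chemical. At 24 h, VCAM-1 is measured by ELISA, and responses in either direction are fitted relative to DMSO.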

[11] = BSK_4H_Eotaxin3: BioMAP Diversity Plus: 4H Assay for Eotaxin 3 Biomarker Activity (AID 2283000); conditions: primary human endothelial cells (HUVEC); actives raise or lower the signal
In short: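 Eotaxin-3 (CCL26) levels were measured by ELISA in HUVEC primary cultures 24 h post-dosing. Gain or loss of signal was fitted in both directions, with DMSO serving as baseline and negative control.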

[12] = biological target: human Peroxisome Proliferator-activated Receptor alpha (PPARa), PPARA (gene 5465) (UniProt Q07869); assay: ATG_PPARa_TRANS: Attagene TRANS-FACTORIAL HepG2 Assay for human Peroxisome Proliferator-activated Receptor alpha (PPARa) (AID 2283001; active = hit-call score of the fitted dose curve at least 0.9, where 1 is the maximum;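 for AC50: potency for gain of reporter signal over DMSO so agonist or activator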)
Sequence of human Peroxisome Proliferator-activated Receptor alpha (PPARa), PPARA (gene 5465) (Q07869 whole entry, looked up, the tested form may be a part): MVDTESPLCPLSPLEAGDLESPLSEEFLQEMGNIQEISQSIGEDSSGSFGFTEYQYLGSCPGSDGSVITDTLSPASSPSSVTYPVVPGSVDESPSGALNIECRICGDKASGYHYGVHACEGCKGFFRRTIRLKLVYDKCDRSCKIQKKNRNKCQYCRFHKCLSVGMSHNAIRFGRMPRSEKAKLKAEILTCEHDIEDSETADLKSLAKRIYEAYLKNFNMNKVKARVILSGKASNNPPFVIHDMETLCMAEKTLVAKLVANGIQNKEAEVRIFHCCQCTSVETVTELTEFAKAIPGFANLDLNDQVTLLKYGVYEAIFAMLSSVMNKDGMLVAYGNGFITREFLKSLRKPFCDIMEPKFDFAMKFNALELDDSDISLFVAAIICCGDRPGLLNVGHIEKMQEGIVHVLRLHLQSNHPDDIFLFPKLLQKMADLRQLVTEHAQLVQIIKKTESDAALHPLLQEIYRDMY
In short: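 Read-out is fluorescence of reporter cDNA fragments resolved by capillary electrophoresis after RT-PCR. Human HepG2 liver cells carried transfected PPARa-Gal4 chimera and GAL4-UAS reporter units, treated 24 h; activity scored as increase over DMSO.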

[13] = read-out: Intercellular Adhesion Molecule 1 (ICAM1), ICAM1 (gene 3383); assay: BSK_3C_ICAM1: BioMAP Diversity Plus: 3C Assay for Intercellular Adhesion Molecule 1 (ICAM1) Biomarker Activity (AID 2283003); conditions: primary human endothelial cells (HUVEC); actives raise or lower the signal
In short: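 HUVEC primary cells stimulated under 3C conditions; ICAM1 measured by ELISA 24 h after compound dosing. Curves fitted bidirectionally against the DMSO baseline. Overt cytotoxicity checked by SRB staining of parallel cultures.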

[14] = BSK_3C_Proliferation: Cell Proliferation Assessment in the BioMAP Diversity Plus: 3C Assay (AID 2283006); conditions: primary human endothelial cells (HUVEC);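 for AC50: potency may reflect either rise or fall in cell number versus DMSO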
In short: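 Subconfluent HUVEC (3C system) cultured with chemical; relative cell number read at 48 h by sulforhodamine B total-protein staining (0.1% SRB after 10% TCA fixation, 560 nm). Bidirectional fit relative to DMSO.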

[15] = biological target: Nuclear receptor subfamily 1 group I member 2 (Homo sapiens) (UniProt O75469); assay: ATG_PXR_TRANS: Attagene TRANS-FACTORIAL HepG2 Assay for human Pregnane X Receptor (PXR) (AID 2283008; active = hit-call score of the fitted dose curve at least 0.9, where 1 is the maximum)
Sequence of Nuclear receptor subfamily 1 group I member 2 (Homo sapiens) (O75469 whole entry, looked up, the tested form may be a part): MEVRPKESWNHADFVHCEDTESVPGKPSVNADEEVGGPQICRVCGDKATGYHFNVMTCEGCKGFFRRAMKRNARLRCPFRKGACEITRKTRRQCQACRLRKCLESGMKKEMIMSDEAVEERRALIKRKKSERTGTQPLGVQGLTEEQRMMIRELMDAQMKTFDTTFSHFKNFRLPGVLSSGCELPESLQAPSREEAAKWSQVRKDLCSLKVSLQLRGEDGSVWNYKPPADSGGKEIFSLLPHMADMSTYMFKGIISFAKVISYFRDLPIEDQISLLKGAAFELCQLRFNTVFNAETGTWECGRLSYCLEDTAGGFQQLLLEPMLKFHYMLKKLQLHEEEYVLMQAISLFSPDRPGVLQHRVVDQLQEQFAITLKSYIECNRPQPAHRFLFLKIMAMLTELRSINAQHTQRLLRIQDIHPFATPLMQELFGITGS
In short: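 Fluorescence intensity of FAM-labelled, HpaI-digested reporter amplicons, separated by capillary electrophoresis, quantifies induction. HepG2 cells with PXR-Gal4 trans-reporter system were exposed 24 h; DMSO defines baseline.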

[16] = biological target: human Peroxisome Proliferator-activated Receptor delta (PPARd), PPARD (gene 5467) (UniProt Q03181); assay: ATG_PPARd_TRANS: Attagene TRANS-FACTORIAL HepG2 Assay for human Peroxisome Proliferator-activated Receptor delta (PPARd) (AID 2283002; active = hit-call score of the fitted dose curve at least 0.9, where 1 is the maximum)
Sequence of human Peroxisome Proliferator-activated Receptor delta (PPARd), PPARD (gene 5467) (Q03181 whole entry, looked up, the tested form may be a part): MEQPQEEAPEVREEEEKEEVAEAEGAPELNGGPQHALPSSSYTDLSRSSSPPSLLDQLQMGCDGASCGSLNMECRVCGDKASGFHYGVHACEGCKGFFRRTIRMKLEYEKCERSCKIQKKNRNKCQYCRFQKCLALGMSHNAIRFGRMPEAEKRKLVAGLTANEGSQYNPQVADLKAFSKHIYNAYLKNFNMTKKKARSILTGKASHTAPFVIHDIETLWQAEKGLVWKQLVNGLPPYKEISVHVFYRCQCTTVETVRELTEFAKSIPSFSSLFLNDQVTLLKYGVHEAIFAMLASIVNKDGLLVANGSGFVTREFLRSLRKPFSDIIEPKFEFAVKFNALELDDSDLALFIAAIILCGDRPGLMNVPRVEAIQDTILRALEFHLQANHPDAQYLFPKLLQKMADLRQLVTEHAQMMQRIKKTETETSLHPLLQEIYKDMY
In short: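 Transient HepG2 transfection (multiple GAL4-UAS RTUs, chimeric receptor-Gal4); 24 h dosing; total RNA → oligo(dT) RT → PCR → 6-FAM primer extension → HpaI cut → CE. Positive direction vs DMSO.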

[17] = biological target: Retinoic acid receptor alpha (Homo sapiens) (UniProt P10276); assay: ATG_RARa_TRANS: Attagene TRANS-FACTORIAL HepG2 Assay for human Retinoic Acid Receptor alpha (RARa) (AID 2283005; active = hit-call score of the fitted dose curve at least 0.9, where 1 is the maximum)
Sequence of Retinoic acid receptor alpha (Homo sapiens) (P10276 whole entry, looked up, the tested form may be a part): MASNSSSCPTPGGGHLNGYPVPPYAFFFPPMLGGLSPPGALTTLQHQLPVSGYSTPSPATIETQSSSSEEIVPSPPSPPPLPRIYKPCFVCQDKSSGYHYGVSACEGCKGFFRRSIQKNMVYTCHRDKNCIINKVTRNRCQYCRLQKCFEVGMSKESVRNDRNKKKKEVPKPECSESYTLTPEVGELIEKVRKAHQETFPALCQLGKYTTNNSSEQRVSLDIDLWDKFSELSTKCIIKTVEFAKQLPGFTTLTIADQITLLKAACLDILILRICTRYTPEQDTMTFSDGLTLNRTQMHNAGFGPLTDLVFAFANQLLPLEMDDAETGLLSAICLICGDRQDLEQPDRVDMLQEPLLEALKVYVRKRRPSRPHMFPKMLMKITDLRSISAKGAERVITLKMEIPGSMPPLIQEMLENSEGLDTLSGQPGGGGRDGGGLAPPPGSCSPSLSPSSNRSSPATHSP
In short: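 Reporter transcripts, measured by RT-PCR with fluorescent labeling and capillary electrophoresis after 24 h dosing, reflect activity of an exogenous human RARa–GAL4 fusion in transiently transfected HepG2. Fitted for increase relative to DMSO.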

[18] = biological target: Peroxisome proliferator-activated receptor gamma (Homo sapiens) (UniProt P37231); assay: ATG_PPARg_TRANS: Attagene TRANS-FACTORIAL HepG2 Assay for human Peroxisome Proliferator-activated Receptor-gamma (PPARg) (AID 2283007; active = hit-call score of the fitted dose curve at least 0.9, where 1 is the maximum)
Sequence of Peroxisome proliferator-activated receptor gamma (Homo sapiens) (P37231 whole entry, looked up, the tested form may be a part): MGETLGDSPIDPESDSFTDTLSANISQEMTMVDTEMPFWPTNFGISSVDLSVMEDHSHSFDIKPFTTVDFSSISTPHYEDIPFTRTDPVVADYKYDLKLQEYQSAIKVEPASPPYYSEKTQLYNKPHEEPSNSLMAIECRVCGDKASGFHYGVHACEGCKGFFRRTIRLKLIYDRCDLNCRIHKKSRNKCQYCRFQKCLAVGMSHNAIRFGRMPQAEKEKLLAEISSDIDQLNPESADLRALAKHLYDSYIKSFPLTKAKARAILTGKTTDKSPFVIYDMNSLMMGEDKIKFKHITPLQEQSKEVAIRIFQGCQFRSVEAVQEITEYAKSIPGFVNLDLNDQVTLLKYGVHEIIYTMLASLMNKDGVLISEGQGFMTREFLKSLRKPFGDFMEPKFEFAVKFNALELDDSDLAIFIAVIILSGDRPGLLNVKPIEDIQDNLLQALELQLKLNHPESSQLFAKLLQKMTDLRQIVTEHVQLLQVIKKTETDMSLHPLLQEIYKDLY
In short: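 Read-out: reporter mRNA induction, detected by fluorescence after RT-PCR and capillary electrophoresis. Transiently transfected human HepG2 liver cells carrying a chimeric NR-Gal4 construct were dosed for 24 h; activity was fitted upward relative to DMSO.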

[19] = biological target: human Retinoic Acid Receptor gamma (RARg), RARG (gene 5916) (UniProt P13631); assay: ATG_RARg_TRANS: Attagene TRANS-FACTORIAL HepG2 Assay for human Retinoic Acid Receptor gamma (RARg) (AID 2283009; active = hit-call score of the fitted dose curve at least 0.9, where 1 is the maximum)
Sequence of human Retinoic Acid Receptor gamma (RARg), RARG (gene 5916) (P13631 whole entry, looked up, the tested form may be a part): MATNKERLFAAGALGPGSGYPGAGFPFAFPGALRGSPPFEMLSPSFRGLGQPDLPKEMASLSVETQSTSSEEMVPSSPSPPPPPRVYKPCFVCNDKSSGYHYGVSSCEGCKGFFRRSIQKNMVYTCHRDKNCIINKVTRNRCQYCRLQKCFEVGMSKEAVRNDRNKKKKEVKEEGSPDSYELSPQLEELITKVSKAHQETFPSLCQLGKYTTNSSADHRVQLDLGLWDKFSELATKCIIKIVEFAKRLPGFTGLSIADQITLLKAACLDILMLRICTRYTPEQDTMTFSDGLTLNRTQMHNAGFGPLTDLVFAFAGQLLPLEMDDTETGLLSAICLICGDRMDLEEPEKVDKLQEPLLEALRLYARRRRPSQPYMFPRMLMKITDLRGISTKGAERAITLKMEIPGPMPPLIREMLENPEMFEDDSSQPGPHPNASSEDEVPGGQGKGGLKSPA
In short: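 HepG2 transiently transfected with GAL4-UAS reporter units and chimeric NR-Gal4 constructs; 24 h compound exposure. Reporter mRNA quantified by RT-PCR, FAM labeling, HpaI digestion and capillary electrophoresis; gain-of-signal versus DMSO.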

[20] = biological target: human Retinoic Acid Receptor beta (RARb), RARB (gene 5915) (UniProt P10826); assay: ATG_RARb_TRANS: Attagene TRANS-FACTORIAL HepG2 Assay for human Retinoic Acid Receptor beta (AID 2283004; active = hit-call score of the fitted dose curve at least 0.9, where 1 is the maximum)
Sequence of human Retinoic Acid Receptor beta (RARb), RARB (gene 5915) (P10826 whole entry, looked up, the tested form may be a part): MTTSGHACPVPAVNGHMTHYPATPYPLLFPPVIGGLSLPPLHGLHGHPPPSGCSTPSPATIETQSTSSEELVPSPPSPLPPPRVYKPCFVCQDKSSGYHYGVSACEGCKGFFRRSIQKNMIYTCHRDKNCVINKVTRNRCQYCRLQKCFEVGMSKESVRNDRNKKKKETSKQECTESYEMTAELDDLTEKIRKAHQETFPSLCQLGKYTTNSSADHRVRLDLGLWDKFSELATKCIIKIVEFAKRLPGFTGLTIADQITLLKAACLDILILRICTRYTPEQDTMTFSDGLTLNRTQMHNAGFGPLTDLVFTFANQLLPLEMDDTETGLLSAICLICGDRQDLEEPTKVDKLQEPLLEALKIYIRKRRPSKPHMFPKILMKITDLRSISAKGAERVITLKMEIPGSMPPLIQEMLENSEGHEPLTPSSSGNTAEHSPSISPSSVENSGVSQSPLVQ
In short: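 HepG2 cells were transiently transfected with GAL4-UAS reporter units that report activity of exogenous chimeric NR-Gal4 proteins, then exposed to compound for 24 h. Reporter mRNA was quantified by RT-PCR with capillary electrophoresis fluorescence, as gain of signal over DMSO.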

Measured: AC50

COC(=O)c1ccc(O)cc1
not listed: [16] | [17] | [18] | [19] | [20]
inactive: all other assays above

Oc1ccc2c(c1)OC[C@@H](N1CCC(O)(c3ccc(F)cc3)CC1)[C@H]2O
active: [5] 23.4 µM | [6] 27.1 µM | [18] 16.5 µM | [15] 13.6 µM
not listed: [20]
inactive: all other assays above

CN[C@H]1CC[C@@H](c2ccc(Cl)c(Cl)c2)c2ccc(S(N)(=O)=O)cc21
active: [8] 33.4 µM | [9] 14.3 µM | [10] 30.4 µM | [11] 15.2 µM | [13] 30.9 µM | [14] 6.14 µM
not listed: [12] | [17] | [19] | [20]
inactive: all other assays above

CCCCCCCCCCC
not listed: [15] | [16] | [17] | [18] | [20]
inactive: all other assays above

Nc1ccccc1N
active: [2] 46.1 µM | [5] 9.26 µM | [6] 29 µM | [7] 32.4 µM | [9] 4.58 µM | [10] 11 µM | [14] 9.14 µM
not listed: [12]
inactive: all other assays above

CCCCCCCCCCCCCCCCCC(=O)O
active: [14] 3.97 µM
not listed: [15] | [16] | [17] | [20]
inactive: all other assays above

NCC1(Cc2noc(=O)[nH]2)CCCCC1
not listed: [12] | [16] | [17] | [18] | [19]
inactive: all other assays above

COc1ccc(C)cc1N
not listed: [15] | [17]
inactive: all other assays above

Cc1cccc([N+](=O)[O-])c1C
active: [15] 5.4 µM
not listed: [12] | [16] | [17] | [20]
inactive: all other assays above

COCCOC[C@H](CC1(C(=O)NC2CCC(C(=O)O)CC2)CCCC1)C(=O)Oc1ccc2c(c1)CCC2 (stereo partly drawn)
active: [15] 20.6 µM
not listed: [4] | [17]
inactive: all other assays above

Cc1ccc2ncccc2c1
not listed: [15] | [16] | [17] | [19]
inactive: all other assays above

C=CCOC(=O)c1ccccc1C(=O)OCC=C
active: [5] 27.2 µM
not listed: [16] | [20]
inactive: all other assays above

Cc1ccc(C(C)C)c(O)c1
active: [5] 100 µM | [8] 1.38 µM
not listed: [16] | [17]
inactive: all other assays above

CCCCOC(=O)CCCCCCCCC(=O)OCCCC
active: [7] 156 µM | [12] 37 µM
not listed: [16] | [17] | [20]
inactive: all other assays above

CCCCCCOCCO
not listed: [17] | [19] | [20]
inactive: all other assays above

Reference: PubChem BioAssay (EPA / NIEHS)
